Results as given in PubChem BioAssay (EPA / NIEHS).
Inconclusive results are not listed. Activity calls are given as the source filed them. The calls were made as follows: active = hit-call score of the fitted dose curve at least 0.9, where 1 is the maximum; inconclusive = response in the unintended direction; inactive = score below 0.9.

Biological target: Estrogen receptor (Homo sapiens) (UniProt P03372)
Assay: NVS_NR_hER: NovaScreen (NVS) Nuclear Receptor Binding Assay for human Estrogen Receptor (ER) (AID 2283348)
Procedure, shortened: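 Cell-free MCF7-derived ER preparation, specific radioligand displaced by test compound, read by scintillation counting 18 h post-dosing. Duplicate single-point 25 uM screen, then concentration-response confirmation; DMSO baseline.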

Chain of Estrogen receptor (Homo sapiens) (P03372 whole entry, looked up, the tested form may be a part): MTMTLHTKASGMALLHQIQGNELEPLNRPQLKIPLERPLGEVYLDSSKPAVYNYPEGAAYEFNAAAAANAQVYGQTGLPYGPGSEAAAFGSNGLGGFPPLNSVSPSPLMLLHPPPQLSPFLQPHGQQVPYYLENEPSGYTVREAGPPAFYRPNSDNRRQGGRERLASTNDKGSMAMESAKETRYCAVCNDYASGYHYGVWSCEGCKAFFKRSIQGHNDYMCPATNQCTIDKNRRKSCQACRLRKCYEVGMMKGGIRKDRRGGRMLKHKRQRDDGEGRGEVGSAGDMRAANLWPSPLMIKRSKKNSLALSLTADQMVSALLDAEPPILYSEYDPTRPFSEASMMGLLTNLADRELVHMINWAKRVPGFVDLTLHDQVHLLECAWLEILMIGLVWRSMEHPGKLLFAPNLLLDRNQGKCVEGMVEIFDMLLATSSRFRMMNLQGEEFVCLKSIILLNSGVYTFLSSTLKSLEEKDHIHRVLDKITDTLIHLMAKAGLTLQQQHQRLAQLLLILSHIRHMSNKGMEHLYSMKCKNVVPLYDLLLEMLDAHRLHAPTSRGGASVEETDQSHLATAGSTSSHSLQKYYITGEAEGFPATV

SMILES	outcome
O=C(O)CCCC[C@@H]1SC[C@@H]2NC(=O)N[C@@H]21	inactive
CC(=O)NS(=O)(=O)c1ccc(N)cc1	inactive
COc1cc(NC(=O)CC(C)=O)c(OC)cc1Cl	inactive
CC(C)(C)C(=O)CCc1ccc(Cl)cc1	inactive
O=C(O)CCCCCCCCCC(=O)O	inactive

Biological target: Estrogen receptor (Homo sapiens) (UniProt P03372)
Assay: OT_ER_ERaERa_1440: Odyssey Thera (OT) 24-hour HEK293T Protein-Complementation Assay for Estrogen Receptor-alpha/-alpha Homodimer (AID 2283349);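 also: hits raise fluorescence above DMSO for agonists and antagonists alike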
Procedure, shortened: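 HEK293T, stable ERα LBD (aa 310-547) homodimer PCA; 24 h compound exposure; mean fluorescence intensity (nuclear for agonists, nuclear plus cytoplasmic for antagonists) vs vehicle; positive fitting direction, DMSO baseline.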

SMILES	outcome	AC50
CC1=NN(c2cc(S(=O)(=O)O)ccc2Cl)C(=O)C1N=Nc1ccccc1 (stereo not given)	inactive	–
CCCCCCC1(C)CCC(=O)O1 (stereo not given)	inactive	–
CCCCCCCCO[C@@H]1O[C@H](CO)[C@@H](O)[C@H](O)[C@H]1O	inactive	–
Cn1c([N+](=O)[O-])cnc1COC(N)=O	inactive	–
O=C(O)CCCC[C@@H]1SC[C@@H]2NC(=O)N[C@@H]21	inactive	–
C=CC(=O)NC(C)(C)CS(=O)(=O)O	inactive	–
CCCCC(CC)CCC(CC(C)C)OS(=O)(=O)O (stereo not given)	inactive	–
Cc1ccc(C(C)(C)C)cc1	inactive	–
CCCCCCCOC(=O)CCC	inactive	–
CCCCCCCC/C=C\CCCCCCCC(=O)O	inactive	–
CC1=CC[C@H]2C[C@@H]1C2(C)C	inactive	–
O=C(C(Cl)Cl)N1CCOC12CCCCC2	inactive	–
CCCc1ccc(OC)cc1	inactive	–
O=C(c1ccccc1)C1CCC1	inactive	–
CCCCOCCOC(=O)COc1nc(Cl)c(Cl)cc1Cl	inactive	–
CNC(=S)NN	inactive	–
O=C(C=Cc1ccccc1)OCc1ccccc1	inactive	–
CC(C)c1ccc2cc(C(C)C)ccc2c1	inactive	–
Cc1cc(C)c(C(=O)O)c(C)c1	inactive	–
CC(C)(C)c1ccc(-c2ccc(C(C)(C)C)cc2)cc1	inactive	–
CC(C)(C)c1ccc(OC(=O)c2ccccc2O)cc1	–	14.5 µM (active)
CCOC(=O)CC	inactive	–
C=C[Si](C)(C)O[Si](C)(C)C=C	inactive	–
O=C1CCCC1	inactive	–
O=C1C(N(CO)C(=O)NCO)N(CO)C(=O)N1CO (stereo not given)	inactive	–
C1CN(SSN2CCOCC2)CCO1	inactive	–
CC(C)=CCC[C@H](C)CCO	inactive	–
CC(CC=O)CCCC(C)(C)O (stereo not given)	inactive	–

Biological target: Estrogen receptor (Homo sapiens) (UniProt P03372)
Assay: OT_ER_ERaERa_0480: Odyssey Thera (OT) 8-hour HEK293T Protein-Complementation Assay for Estrogen Receptor-alpha/-alpha Homodimer (AID 2283351);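 also: rise in fluorescence from reassembled reporter fragments on ERα LBD homodimer in nucleus or whole cell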
Procedure, shortened: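 Measures ERα LBD (aa 310-547) homodimer complementation in stably transfected HEK293T at 8 h post-dose, with fluorescence intensity quantified on a laser scanning cytometer relative to DMSO controls.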

SMILES	outcome
C=CC(=O)NC(C)(C)CS(=O)(=O)O	inactive
CCCCC(CC)CCC(CC(C)C)OS(=O)(=O)O (stereo not given)	inactive
Cc1ccc(C(C)(C)C)cc1	inactive
O=C(c1ccccc1)C1CCC1	inactive
CNC(=S)NN	inactive
CC(C)(C)c1ccc(OC(=O)c2ccccc2O)cc1	inactive
C=C[Si](C)(C)O[Si](C)(C)C=C	inactive
CC(C)=CCC[C@H](C)CCO	inactive
CC(CC=O)CCCC(C)(C)O (stereo not given)	inactive

Biological target: T1, Estrogen receptor (Homo sapiens) + Estrogen receptor beta (Homo sapiens) (UniProt P03372+Q92731)
T1 sequence (P03372 whole entry, looked up): as the sequence (P03372 whole entry, looked up, the tested form may be a part) above
T1 sequence (Q92731 whole entry, looked up): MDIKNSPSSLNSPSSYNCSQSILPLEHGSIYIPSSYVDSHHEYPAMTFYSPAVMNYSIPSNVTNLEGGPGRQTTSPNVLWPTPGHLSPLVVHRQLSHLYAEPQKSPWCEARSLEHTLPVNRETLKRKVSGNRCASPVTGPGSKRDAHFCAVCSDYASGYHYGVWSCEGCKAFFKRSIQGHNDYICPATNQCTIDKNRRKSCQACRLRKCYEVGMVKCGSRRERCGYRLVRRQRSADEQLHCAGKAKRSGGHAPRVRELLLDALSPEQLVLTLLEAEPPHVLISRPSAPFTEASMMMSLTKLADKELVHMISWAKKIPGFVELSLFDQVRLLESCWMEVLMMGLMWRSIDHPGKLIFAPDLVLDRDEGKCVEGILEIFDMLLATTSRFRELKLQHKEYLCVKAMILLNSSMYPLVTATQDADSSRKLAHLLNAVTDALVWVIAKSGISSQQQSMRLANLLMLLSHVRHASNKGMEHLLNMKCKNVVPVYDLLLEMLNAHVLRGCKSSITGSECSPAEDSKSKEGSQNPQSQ
Assay: OT_ER_ERaERb_0480: Odyssey Thera (OT) 8-hour HEK293T Protein-Complementation Assay for Estrogen Receptor-alpha/-beta Heterodimer (AID 2283352)
Procedure, shortened: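 Fluorescence increase from reconstituted reporter fragments, quantified by laser scanning cytometer, reflects ER-alpha/ER-beta heterodimer formation in human HEK293T cells. Exposure 8 h; positive-direction fitting against DMSO vehicle.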

SMILES	outcome	AC50
CC1=NN(c2cc(S(=O)(=O)O)ccc2Cl)C(=O)C1N=Nc1ccccc1 (stereo not given)	inactive	–
Cn1c([N+](=O)[O-])cnc1COC(N)=O	inactive	–
O=C(O)CCCC[C@@H]1SC[C@@H]2NC(=O)N[C@@H]21	inactive	–
C=CC(=O)NC(C)(C)CS(=O)(=O)O	inactive	–
CCCCC(CC)CCC(CC(C)C)OS(=O)(=O)O (stereo not given)	inactive	–
CCCCCCCOC(=O)CCC	inactive	–
CC1=CC[C@H]2C[C@@H]1C2(C)C	inactive	–
CCCc1ccc(OC)cc1	inactive	–
O=C(c1ccccc1)C1CCC1	inactive	–
CNC(=S)NN	inactive	–
O=C(C=Cc1ccccc1)OCc1ccccc1	inactive	–
CC(C)c1ccc2cc(C(C)C)ccc2c1	inactive	–
Cc1cc(C)c(C(=O)O)c(C)c1	inactive	–
CC(C)(C)c1ccc(-c2ccc(C(C)(C)C)cc2)cc1	inactive	–
CC(C)(C)c1ccc(OC(=O)c2ccccc2O)cc1	–	58.9 µM (active)
O=C1CCCC1	inactive	–
CC(C)=CCC[C@H](C)CCO	inactive	–

Biological target: Androgen Receptor/SRC-1 Co-activator, AR (gene 367) (UniProt P10275)
Sequence (P10275 whole entry, looked up): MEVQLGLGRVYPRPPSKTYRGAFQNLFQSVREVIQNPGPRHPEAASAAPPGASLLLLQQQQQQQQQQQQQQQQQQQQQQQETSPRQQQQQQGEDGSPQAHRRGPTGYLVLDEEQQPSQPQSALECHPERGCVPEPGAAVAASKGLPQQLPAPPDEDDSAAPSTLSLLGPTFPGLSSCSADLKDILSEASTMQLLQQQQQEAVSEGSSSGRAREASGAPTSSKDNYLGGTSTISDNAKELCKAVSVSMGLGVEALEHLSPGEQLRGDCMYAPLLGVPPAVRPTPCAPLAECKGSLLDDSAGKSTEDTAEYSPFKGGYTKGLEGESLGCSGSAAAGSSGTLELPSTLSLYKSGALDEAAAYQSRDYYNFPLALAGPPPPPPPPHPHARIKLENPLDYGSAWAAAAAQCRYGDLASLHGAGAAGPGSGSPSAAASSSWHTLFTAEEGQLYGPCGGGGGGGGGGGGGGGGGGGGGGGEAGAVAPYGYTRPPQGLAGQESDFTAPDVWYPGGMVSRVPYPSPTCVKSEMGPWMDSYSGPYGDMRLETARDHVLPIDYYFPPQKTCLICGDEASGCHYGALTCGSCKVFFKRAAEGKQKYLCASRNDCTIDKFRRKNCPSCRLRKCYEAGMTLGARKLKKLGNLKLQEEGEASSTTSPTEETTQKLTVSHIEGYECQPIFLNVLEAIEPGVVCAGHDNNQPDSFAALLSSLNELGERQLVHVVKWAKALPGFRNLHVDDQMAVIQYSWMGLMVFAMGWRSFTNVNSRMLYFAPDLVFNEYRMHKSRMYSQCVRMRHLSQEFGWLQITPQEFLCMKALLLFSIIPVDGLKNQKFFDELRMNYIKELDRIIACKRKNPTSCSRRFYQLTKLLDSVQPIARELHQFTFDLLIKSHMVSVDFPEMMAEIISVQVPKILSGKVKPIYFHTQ
Assay: OT_AR_ARSRC1_0960: Odyssey Thera (OT) 16-hour HEK293T Protein-Complementation Assay for Androgen Receptor/SRC-1 Co-activator (AID 2283353);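 also: actives raise the signal above DMSO so potency reflects increased AR and SRC-1 complex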
Procedure, shortened: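 Sixteen-hour cell assay: Venus halves fused to AR and SRC-1 in HEK293T report binding. Images at 488/635 nm give an N/C ratio in the 488 nm channel over ≥400 cells, analysed as signal increase over DMSO.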

SMILES	outcome	AC50
CCCc1ccc(OC)cc1	inactive	–
CC(C)c1ccc2cc(C(C)C)ccc2c1	inactive	–
CC(C)(C)c1ccc(-c2ccc(C(C)(C)C)cc2)cc1	–	77.8 µM (active)
CC(C)=CCC[C@H](C)CCO	inactive	–
CC(CC=O)CCCC(C)(C)O (stereo not given)	inactive	–

Biological target: Androgen Receptor/SRC-1 Co-activator, AR (gene 367) (UniProt P10275)
Assay: OT_AR_ARSRC1_0480: Odyssey Thera (OT) 8-hour HEK293T Protein-Complementation Assay for Androgen Receptor/SRC-1 Co-activator (AID 2283354);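 also: hits raise the complementation signal above DMSO so AC50 marks enhancers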
Procedure, shortened: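 Reconstituted split-Venus YFP signal from AR–SRC-1 interaction, read by imaging 8 h post-dose in stable HEK293T lines. The 488 nm nucleus-to-cytoplasm ratio (≥400 cells/image) was fitted upward against DMSO.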

SMILES	outcome
CCCc1ccc(OC)cc1	inactive
CC(C)c1ccc2cc(C(C)C)ccc2c1	inactive
CC(C)(C)c1ccc(-c2ccc(C(C)(C)C)cc2)cc1	inactive
CC(C)=CCC[C@H](C)CCO	inactive
CC(CC=O)CCCC(C)(C)O (stereo not given)	inactive

Biological target: T1, Estrogen receptor (Homo sapiens) + Estrogen receptor beta (Homo sapiens)
Assay: OT_ER_ERaERb_1440: Odyssey Thera (OT) 24-hour HEK293T Protein-Complementation Assay for Estrogen Receptor-alpha/-beta Homodimer (AID 2283356);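 also: heteromer of ER alpha and ER beta binding domains; hits raise reporter fluorescence and both agonists and antagonists give an increase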
Procedure, shortened: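 Fragment complementation between ER alpha (310-547) and ER beta (263-489) ligand-binding domains in HEK293T cells; signal read 24 h post-dosing by laser scanning cytometer. Gain of fluorescence relative to DMSO fitted.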

SMILES	outcome	AC50
CC1=NN(c2cc(S(=O)(=O)O)ccc2Cl)C(=O)C1N=Nc1ccccc1 (stereo not given)	inactive	–
CCCCCCCCO[C@@H]1O[C@H](CO)[C@@H](O)[C@H](O)[C@H]1O	inactive	–
Cn1c([N+](=O)[O-])cnc1COC(N)=O	inactive	–
O=C(O)CCCC[C@@H]1SC[C@@H]2NC(=O)N[C@@H]21	inactive	–
C=CC(=O)NC(C)(C)CS(=O)(=O)O	inactive	–
CCCCC(CC)CCC(CC(C)C)OS(=O)(=O)O (stereo not given)	inactive	–
CCCCCCCOC(=O)CCC	inactive	–
CC1=CC[C@H]2C[C@@H]1C2(C)C	inactive	–
O=C(C(Cl)Cl)N1CCOC12CCCCC2	inactive	–
CCCc1ccc(OC)cc1	inactive	–
O=C(c1ccccc1)C1CCC1	inactive	–
CNC(=S)NN	inactive	–
O=C(C=Cc1ccccc1)OCc1ccccc1	inactive	–
CC(C)c1ccc2cc(C(C)C)ccc2c1	inactive	–
Cc1cc(C)c(C(=O)O)c(C)c1	inactive	–
CC(C)(C)c1ccc(-c2ccc(C(C)(C)C)cc2)cc1	inactive	–
CC(C)(C)c1ccc(OC(=O)c2ccccc2O)cc1	–	55.2 µM (active)
CCOC(=O)CC	inactive	–
O=C1CCCC1	inactive	–
O=C1C(N(CO)C(=O)NCO)N(CO)C(=O)N1CO (stereo not given)	inactive	–
CC(C)=CCC[C@H](C)CCO	inactive	–
